# From PubChem BioAssay
# Sampled rows, rich in hits. Any-hit rate of the full collection: about 1.7%.
# KCNH2 3.1 block = KCNH2 3.1 (human) potassium channel inhibition; U2OS KCNH2 3.1, thallium flux FluxOr; hits give low values; activity change, % (tested at about 1.8 µM); 0.95% of 340,000 active;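 active = maximum activity change below -70%; inconclusive = maximum activity change from -70% to -50%; inactive = maximum activity change above -50%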;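 also: thallium influx rate constant from kinetic fluorescence after stimulation buffer; % is scaled to controls: 0 for no effect and ±100 for the full control effect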
#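 We transduce U2OS cells with the mutant 3.1 virus, culture them overnight, load FluxOr with Red40 quencher for 45 min, then add stimulation buffer and read kinetically for 2 min to derive a normalized rate constant.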
# TRHR enhancer = TRH receptor (human) allosteric enhancement | enhancement, % at 2 µM | TRHR cells, fluo-8 calcium fluorescence, EC20 TRH enhancement | AID 493056 | P34981 | 0.66% of 360,000 active; in the data active = enhancement above about 30%; also: 0% is about no effect
#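 TRHR-expressing cells loaded with fluo-8 calcium dye were read kinetically (ex 480/em 530) during compound addition, then stimulated with an EC20 of TRH (10 nM final). Enhancement of the Gq-mediated intracellular calcium response was scored.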
# TRPML1 ag = agonists of human TRPML1 channel. Q9GZU1. TRPML1-expressing cells, Ca2+ dye fluorescence, FDSS. activation, % (concentration not given with the values). 0.12% of 410,000 active. AID 624414; in the data active = activation above about 50%; inconclusive = mostly about 30% to 49%; also: 0% is about no effect
#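 Tet-induced TRPML1-DL cells, 1,500 per well, cultured overnight, were loaded with a no-wash Ca2+ dye for 45–90 min. Calcium fluorescence was recorded on the FDSS for 110 s after compound addition, before the EC80 agonist (4 uM 54-4) was added.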
# TRPML1 blocker = human mucolipin-1 channel inhibition; TRPML1-inducible cells, Ca2+ dye fluorescence, FDSS; hits give low values; inhibition of EC80 agonist-evoked calcium signal; AID 624415; 0.02% of 390,000 active; Q9GZU1; activity change, negative = inhibition, % (concentration not given with the values); in the data active = activity change below about -50%; inconclusive = between about -30% and that limit;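 also: stimulus is agonist 54-4 at its EC80 concentration; % is scaled to controls: 0 for no effect and ±100 for the full control effect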
#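 Calcium fluorescence in TRPML1-DL cells induced overnight with Tet: a 110 s read after compound pin addition, then a 110 s antagonist read after challenge with 54-4 at 4 uM final (EC80).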
# TRHR agonist = agonists of human TRH receptor; TRHR cells, calcium flux fluo-8, FDSS agonist mode; activation, % at 2 µM; 0.18% of 360,000 active; AID 493084; in the data active = activation above about 30%; also: 0% is about no effect
#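 Agonist-mode FDSS calcium read (Ex 480/Em 530, 1 s cycles) in 1536-well TRHR cells with fluo-8 dye, after 10-cycle baseline and 23 nL compound addition; TRH at EC20 (10 nM final) added afterwards for the enhancer phase.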
# KCNH2 WT inh = blocks the wildtype human KCNH2 potassium channel | Q12809 | U2OS, BacMam KCNH2, thallium flux FluxOr; hits give low values | activity change, % at 1.84 µM | 0.37% of 340,000 active;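 active = maximum activity change below -70%; inconclusive = maximum activity change between -70% and -50%; inactive = maximum activity change above -50%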; also: % is scaled to controls: 0 for no effect and ±100 for the full control effect
# Target sequence (Q12809 whole entry, looked up): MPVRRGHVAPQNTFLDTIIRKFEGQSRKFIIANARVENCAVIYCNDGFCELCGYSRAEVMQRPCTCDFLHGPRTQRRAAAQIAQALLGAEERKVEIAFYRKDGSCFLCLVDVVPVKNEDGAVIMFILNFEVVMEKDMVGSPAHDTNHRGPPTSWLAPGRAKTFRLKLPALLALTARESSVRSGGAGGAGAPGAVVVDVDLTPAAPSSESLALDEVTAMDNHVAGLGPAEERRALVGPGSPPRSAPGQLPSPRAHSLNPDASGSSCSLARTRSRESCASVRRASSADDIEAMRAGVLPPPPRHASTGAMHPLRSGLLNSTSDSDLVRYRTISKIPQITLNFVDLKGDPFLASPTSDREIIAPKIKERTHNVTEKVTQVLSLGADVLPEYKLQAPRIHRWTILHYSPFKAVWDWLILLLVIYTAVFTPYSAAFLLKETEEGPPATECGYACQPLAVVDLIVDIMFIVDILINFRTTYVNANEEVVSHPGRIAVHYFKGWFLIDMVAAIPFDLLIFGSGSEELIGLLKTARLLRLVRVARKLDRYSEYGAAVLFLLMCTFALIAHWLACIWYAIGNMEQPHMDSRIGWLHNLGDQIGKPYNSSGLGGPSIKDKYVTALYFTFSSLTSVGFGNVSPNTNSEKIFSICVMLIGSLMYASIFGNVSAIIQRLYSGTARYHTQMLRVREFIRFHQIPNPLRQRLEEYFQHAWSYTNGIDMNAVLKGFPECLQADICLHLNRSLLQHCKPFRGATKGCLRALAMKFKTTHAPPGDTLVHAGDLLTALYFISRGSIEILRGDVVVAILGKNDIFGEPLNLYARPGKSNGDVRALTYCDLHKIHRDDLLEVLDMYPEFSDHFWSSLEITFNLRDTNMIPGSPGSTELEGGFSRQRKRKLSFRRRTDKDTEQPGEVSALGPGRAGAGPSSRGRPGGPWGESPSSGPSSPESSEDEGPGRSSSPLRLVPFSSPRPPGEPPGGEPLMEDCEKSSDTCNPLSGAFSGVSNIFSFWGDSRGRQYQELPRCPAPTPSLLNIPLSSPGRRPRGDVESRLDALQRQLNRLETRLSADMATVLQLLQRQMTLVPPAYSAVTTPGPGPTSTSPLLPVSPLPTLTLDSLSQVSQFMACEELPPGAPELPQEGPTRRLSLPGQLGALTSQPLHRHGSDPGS
#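 U2OS cells were transduced with wild-type KCNH2 virus (2.03 x 10^8 / mL) for 4 h at room temperature, then cultured overnight at 37 C. Thallium flux was read with FluxOr dye. Rate constants were normalized to DMSO controls.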
# * hit, by the source's call; ? = inconclusive; / = no result given; + = active, no number.
SMILES,KCNH2 3.1 block,TRHR enhancer,TRPML1 ag,TRPML1 blocker,TRHR agonist,KCNH2 WT inh
Clc1ccc(CN2CCN(c3ncnc4scc(-c5cccs5)c34)CC2)cc1,-82.8*,2.7,0.6,-4.9,0.5,-45.9
Cc1ccc(S(=O)(=O)NCC(=O)N(CC(=O)NCC2CCCO2)Cc2ccccc2Cl)cc1 (centres undefined),4.8,4.9,-1.2,-9.9,0.1,-232.7*
CC(=O)C1CCC2C3CC=C4CC(SC(=N)N)CCC4(C)C3CCC12C (centres undefined),-13.3,/,0.1,-12.9,/,33.4
Cc1ccc(-c2noc(CSc3nnc(Cc4cccs4)n3-c3ccccc3)n2)cc1,-38.6,2.9,1.0,-0.4,0.9,18.8
CCCCOc1ccc(C(=O)NC(=S)Nc2ccc(CN3CCOCC3)cc2)cc1,-5.5,32.3*,-0.4,11.8,0.0,-18.5
CN(C)c1ccc(C=c2c3ccccc3n3c2cc(-c2ccc(Cl)cc2)[n+]3C)cc1,-190.6*,/,0.0,78.3,/,-207.1*
COc1cccc(CN2CCC(N(CCc3ccccc3)Cc3ccccc3)CC2)c1OC,-90.7*,4.7,-0.1,-15.3,0.2,20.0
COc1ccc(NS(=O)(=O)c2ccc3[nH]c(=O)[nH]c3c2)cc1OC,6.2,31.6*,-0.6,-3.5,1.3,-3.2
Fc1ccc(CN2CCN(c3ncnc4scc(-c5ccc(F)cc5)c34)CC2)cc1,-22.6,2.7,-0.4,-12.5,-0.1,25.9
OCCOCCn1c(C2CCCN2c2nc(-c3ccc(F)cc3)cs2)nc2cc(C(F)(F)F)ccc21 (centres undefined),-101.4*,/,-0.6,-0.9,/,-102.8*
O=C(C1=C[C@@H](c2csc3ccccc23)C[C@@H](OCc2ccc(CO)cc2)O1)N1CCN(Cc2ccccc2)CC1,-14.6,30.5*,0.5,-5.9,1.0,-20.6
Cc1ccc(C)c(NC(=O)CCC(=O)NNC(=S)Nc2ccccc2)c1,10.5,-0.1,0.9,-1.9,0.3,2.3
Cc1ccc(NC(=S)NCCN(C2CCCCC2)C2CCCC2)cc1,-72.9*,3.6,0.3,27.5,0.3,1.0
N/C(Cn1nnc(-c2ccccc2)n1)=N\O,-7.2,-7.5,0.0,-13.6,0.3,10.0
CNC(=O)CSc1nc2cccnc2n1C1CCCCC1,-24.0,0.0,/,/,-0.2,-14.6
CC(=O)Nc1cccc(-c2ccnc3c2CC(C(=O)NCc2cccc(Cl)c2)O3)c1 (centres undefined),/,/,-0.5,/,/,/
Cc1cc(C)cc(NC(=S)N2CCC(NC(=O)C3CC3)CC2)c1,-10.6,1.1,0.1,-9.6,-0.3,-95.4*
Nc1ccccc1-c1nnc(-c2ccccc2N)n1N,-113.6*,-1.3,-0.1,5.8,0.7,3.3
O=C(Nc1ccc(CSc2ccccc2)cc1)c1ccco1,-9.9,1.6,1.8,3.7,-0.6,-1.9
CCc1ccc2oc(C(=O)NC3CCS(=O)(=O)C3)cc(=O)c2c1 (centres undefined),17.3,10.4,0.2,18.8,-0.8,14.3
CN1CCN(C(=O)Nc2ccccc2)CC1,-2.0,-1.8,0.8,6.8,0.9,3.8
O=C1c2cc([N+](=O)[O-])ccc2-c2ncccc21,-9.4,-6.6,0.7,-57.0*,-0.4,6.4
CCCn1c(O)c(N=NC(=O)c2cccnc2)c2cc(Br)ccc21,8.3,4.8,0.7,14.4,-2.5,2.2
O=C(Nc1cccc2ncccc12)c1ccc(F)cc1,-1.4,-5.8,-0.3,-5.6,1.3,1.9
O=C(CSc1n[nH]c(-c2ccccn2)n1)Nc1cccc(Cl)c1,-70.2*,-3.1,-0.3,-5.6,-0.3,2.4
SMILES,KCNH2 3.1 block,TRHR enhancer,TRPML1 ag,TRPML1 blocker,TRHR agonist,KCNH2 WT inh
CC(C)=CCn1c2ccc(NC(=S)NC3CC3)cc2c(=O)n1C,/,/,-0.2,/,/,/
CC(C)=CCC[C@H](C)C[C@@H]1Cc2[nH][nH]c(=O)c2[C@H](c2ccc(F)cc2)O1,/,/,-0.5,/,/,/
CCc1nnc(NC(=O)CSc2nnc(C)n2CC2CCCO2)s1 (centres undefined),5.0,-0.5,3.7,-6.0,0.8,-161.0*
CC(C)(C)n1ncc2c(=O)n(Cc3ccc(Cl)c(F)c3)cnc21,/,/,0.8,4.8,/,/
CN(C)S(=O)(=O)c1ccc(Cl)c(NC(=O)C2CCN(S(=O)(=O)c3cccs3)CC2)c1,16.6,-10.7,2.4,4.4,0.9,11.3
O=C(N/N=C\c1ccc(CN(Cc2ccc(Cl)cc2)S(=O)(=O)c2ccccc2)o1)C(=O)Nc1ccc(F)cc1,-75.5*,-7.8,-0.5,10.9,0.3,-48.0
Cc1ccc2nc(-c3ccc(NC(=O)COC(=O)c4ccc(Br)o4)cc3)sc2c1,4.3,4.5,0.5,3.2,0.5,-1.7
CCCCN(Cc1cc2cc(C)ccc2[nH]c1=O)C(=O)c1ccccn1,0.2,30.3*,-0.4,-7.4,-0.5,-1.7
O=C(NC1CCCN(Cc2ccc(Cl)cc2)C1)c1ccnc(Cl)c1 (centres undefined),22.7,32.5*,-0.4,17.2,-2.2,10.2
O=C(CN1C2=NCCCN2c2ccccc21)c1ccc([N+](=O)[O-])cc1,-74.4*,9.2,4.6,6.5,0.7,5.3
CCOc1cccc(CN2CCC(n3nccc3NC(=O)CCCc3ccccc3)CC2)c1,-35.7,-5.4,0.1,-8.4,-0.4,36.9
Fc1ccc(N2CCN(C3=Nc4cccc5cccc3c45)CC2)cc1,-80.3*,3.5,0.8,-12.7,1.1,+
COC(=O)CC1COc2ccccc2N1C(=O)c1cccc(Cl)c1 (centres undefined),-9.6,-2.0,0.7,26.7,0.2,2.0
COc1ccc(/C=N\NC(=O)c2ccccc2)cc1COc1ccc(F)cc1,-6.5,5.5,2.2,45.9,0.7,17.8
O=C(Nc1ccc(CN2CCCCC2)cc1)c1sc2ccccc2c1Cl,-100.1*,5.3,0.6,63.9,0.2,-2.5
COc1ccc(NC(=O)Nc2cc(C)ccc2OC)cc1,-7.0,-2.1,1.7,17.2,-0.2,0.4
NS(=O)(=O)c1cccc(NC(=O)CSc2nnc(NC3CC3)s2)c1,3.4,/,-0.1,-11.8,/,-3.2
O=C(NC1CCCc2ccccc21)c1cncc(Br)c1 (centres undefined),-70.9*,-4.8,1.4,5.7,-0.6,2.6
CCN(CC)Cc1ccc(NC(=O)c2sc3cc(Cl)ccc3c2Cl)cc1,-95.0*,-2.1,-0.7,0.0,0.5,5.6
CCn1cnc2c(Nc3ccc(CC(=O)N=C(N)N)cc3)nc(C#N)nc21,/,1.0,/,/,-1.3,/
COC(=O)c1ccc(OCC(O)CN2CCN(C(=O)c3ccco3)CC2)cc1 (centres undefined),25.3,-0.3,0.0,-5.0,-2.7,0.8
